Structures are written as SMILES. Compounds without any hit were thinned out: in the full panel of roughly 83,000, 20% have a hit.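 Assay: single dose, 48 h. Readout: percent growth (0 = no net growth; negative = cell death). Active: <10.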 Unmarked numbers belong to inactive results. Active and inactive are the calls of the source.

These results are taken from PubChem BioAssay (NCI).

Common to all, as to experiment: NCI-60 one-dose screen, 48 h (100 = growth as untreated, 0 = no growth, -100 = all killed)
Common to all, as to conditions: 10 µM unless noted

Assay [1] has as its system NCI-H23 lung.
For assay [2], the system named is NCI-H226 lung.
For assay [3], the system named is NCI-H322M lung.
The subject of assay [4] is HOP-62 NSCLC.
For assay [5], the system named is NCI-H460 lung.
The test system of assay [6] is HOP-92 NSCLC.
Assay [7] has as its system NCI-H522 lung.
Assay [8] relates to A549/ATCC NSCLC.
In assay [9] the test system is 786-0 renal.
Assay [10] deals with DU-145 prostate.
The test system of assay [11] is K-562 leukemia.
Assay [12] has as its system MALME-3M melanoma.
In assay [13] the test system is MDA-MB-231 breast.
Assay [14] has as its system RXF 393 renal.
Assay [15] deals with SF-268 CNS.
The subject of assay [16] is SF-295 CNS.
Assay [17] has as its system SF-539 CNS.
Assay [18] relates to UACC-257 melanoma.
Assay [19] relates to M14 melanoma.

Turning to `CC(C)(C)CC(C)(C)Nc1c(-c2ccc(-c3ccccc3)cc2)nc2cnccn12`, the growth in [1] is 91.5%; in assay [2] it was 87.4%; in assay [3], 81.5%; in [4], 79.9%; in assay [5] it was 80%; in assay [6], 93.3%. Also, the growth in assay [7] was 37.5%; in [8], 56.4%; in assay [9], 80.6%; in assay [10], 94.9%; in assay [11], 62.7%; in assay [12], 108%. Further, the growth in assay [13] was 90.6%; in assay [14] it was 94.4%; in assay [15], 81.5%; in assay [16], 97.6%; in assay [17] it was 90.5%; in assay [18], 83.3%. Moreover, the growth in assay [19] is 89.2%.

Regarding `COc1ccc(Oc2nc(Nc3ccc(N4CCOCC4)nc3)ncc2NC(=O)c2cc(OC)cc(OC)c2)cc1`, the growth in assay [1] was 97.9%; in assay [2], 65%; in assay [3], 88%; in assay [4], 82.6%; in assay [5], 82.3%; in assay [6], 82.8%. The growth in assay [7] was 52.1%; in [8] it was 84.6%; in [9] it was 67.4%; in assay [10] it was 89.6%; in assay [11] it was 49.8%; in assay [12], 107%. For the same molecule, the growth is 81.9% in assay [13]; 58.6% in assay [14]; 82.2% in [15]; 83.7% in [16]; 78.2% in assay [17]; 89.7% in assay [18]. Moreover, the growth in assay [19] is 72.8%.

Regarding `O=S(=O)(Nc1ccsc1-c1nc(-c2ccccc2)no1)c1cc(Cl)cc(Cl)c1`, the growth in assay [1] was 94.4%; in [2] it was 98.6%; in assay [3] it was 95.4%; in assay [4], 76.2%; in assay [5], 100%; in assay [6], 83.5%. Further, the growth in assay [7] is 77.3%; in [8] it was 90%; in assay [9], 98.5%; in assay [10], 101%; in [11], 105%; in assay [12] it was 99.6%. Further, the growth is 102% in [13]; 101% in assay [14]; 92.8% in assay [15]; 98.3% in assay [16]; 91.4% in [17]; 85.8% in assay [18]. For the same molecule, the growth in [19] was 92.1%.

Take `CN(C)c1ccc(/C=C2\C=C(c3ccccc3)N(CCc3ccccc3)C2=O)cc1`: the growth is 64.2% in [1]; 52.8% in assay [2]; 71.9% in assay [3]; -14% (active) in [4]; 23.6% in [5]; 51.2% in [6]. Also, the growth in assay [7] was 50.6%; in assay [8], 34.8%; in [9], 48.9%; in assay [10] it was 60.4%; in [11], 90.6%; in assay [12] it was 57.7%. Besides, the growth was 84.6% in assay [13]; 81.4% in assay [14]; 43.8% in [15]; 53.9% in [16]; 61.6% in assay [17]; 76.8% in [18]. For the same molecule, the growth in assay [19] is 51.7%.

As to `OCCCCc1nccc2c1[nH]c1ccccc12`, the growth was 98.8% in [1]; 90.7% in assay [2]; 88.9% in assay [3]; 95.3% in assay [4]; 104% in [5]; 104% in [6]. Besides, the growth was 117% in [7]; 72.6% in [8]; 102% in [9]; 114% in assay [10]; 79.8% in assay [11]; 115% in assay [12]. For the same molecule, the growth was 94.8% in [13]; 65.7% in [14]; 105% in assay [15]; 102% in [16]; 90.8% in assay [17]; 113% in assay [18]. Besides, the growth in assay [19] was 102%.

`CN(CCCCCCCCNc1ccnc2ccccc12)Cc1ccc(-c2ccc(-c3ccc(C#N)cc3)s2)cc1`: the growth is 21.1% in [1]; -66.9% (active) in [2]; -66% (active) in [3]; -11.2% (active) in assay [4]; -76.3% (active) in [5]; 44.8% in [6]. Also, the growth in assay [7] is -62.9% (active); in assay [8] it was -60.7% (active); in [9] it was -89.8% (active); in [10], -67.3% (active); in assay [11], -18.4% (active); in [12], -80.7% (active). Besides, the growth in assay [13] was -80.1% (active); in assay [14], -86% (active); in [15] it was -76.6% (active); in assay [16], -64.1% (active); in [17] it was -89% (active); in assay [18], -38.7% (active). In addition, the growth in assay [19] was -84% (active).

`COc1cc(CNC(=O)/C=C/C=C/c2ccc3c(c2)OCO3)ccc1OCc1cn(-c2ccc(Cl)c(Cl)c2)nn1`: the growth in [1] is -34.1% (active); in [2], 31.2%; in [3] it was 21.6%; in [4] it was -19.8% (active); in assay [5] it was -57.5% (active); in assay [6] it was -14.7% (active). Besides, the growth in assay [7] was 5.67% (active); in assay [8], 2.23% (active); in [9] it was -40.6% (active); in [10], -32.3% (active); in assay [11], 5.49% (active); in assay [12] it was -54.7% (active). The growth is 5.5% (active) in assay [13]; -24% (active) in assay [14]; 18% in [15]; -39% (active) in assay [16]; 74.4% in [17]; -17.4% (active) in [18]. Also, in [19], the growth is -30.4% (active).

As for `N#Cc1c(-c2ccccc2)nc(SCC2CO2)nc1N1CCOCC1` (configuration not stated), the growth is 71.4% in assay [1]; 75% in [2]; 65.8% in assay [3]; 54.3% in assay [4]; 67.6% in assay [5]; 18.3% in assay [6]. The growth in assay [7] is 57.9%; in [8], 83.8%; in [9], 65.5%; in [10] it was 87.5%; in assay [11], 97.4%; in [12], 25.7%. Further, the growth in assay [13] is 71.4%; in assay [14] it was 31.5%; in assay [15], 69.7%; in assay [16], 9.14% (active); in assay [17], 85.6%; in assay [18], 69.2%. Moreover, the growth in assay [19] is 84%.
